40 molecules from PubChem BioAssay (NCATS) can be followed below.

Results filed as inconclusive are left out. The source made the active and inactive calls. Calls follow the shape of the dose curve; as a rule, active = well fitted inhibition curve with a large enough effect; inconclusive = small, poorly fitted or top-dose-only effect; inactive = no such curve, though single readings can be large or run the other way.
Potency is read from the fitted curve at half-maximal effect.

A short description of the assay: BET inhibitor-based combinations targeting novel dependencies in MECOM-rearranged (r) AML: HNT-34 cell line (AID 2202234). Also: nearly all actives have a fitted effect of over 35% in size.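 As to viability (% of control): plate controls were vehicle wells for no effect and cell-free wells for full effect.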 Conditions: HNT-34 AML viability, CellTiter-Glo luminescence, 48 h; series mostly up to 46 µM; viability (% of control): at the top concentration. The text has this:
Ecotropic viral insertion site 1 (EVI1) is located on chromosome 3q26.2 as part of the MECOM (MDS and EVI1 complex) locus. Under normal hematopoiesis, EVI1 is a regulator of hematopoietic stem cell maintenance and self-renewal and EVI1 levels decrease as the cells differentiate. In approximately 5-10% of de novo acute myeloid leukemia (AML) EVI1 is aberrantly expressed, including Chromosomal inv(3)(q21;q26.2) or t(3;3)(q21;q26.2) alterations (MECOM-r) that account for about 50% of AML with EVI1 overexpression 31. AMLs with high levels of EVI1 have a poor prognosis and an overall survival time averaging between 10-14 months. EVI1 overexpression confers resistance in leukemia cells, highlighting the need to develop new targeted therapies for EVI1 overexpressing AMLs. Here, we performed an unbiased chemical drug screening by evaluating the single agent activity of a collection of 2,480 oncology-focused, approved and investigational drugs (NCATS Mechanism Interrogation Plates, MIPE v5.0) against a panel of seven AML cell lines. These included four MECOM-r cell-lines (AML-191, AML-194, UCSD-AML1 and HNT-34) and three non-MECOM-r AMLs (MV4-11, OCI-AML3 and SET-2). Exploiting the mechanistic redundancy built in the library, we identified target-level sensitivities in MECOM-r AML cells and relative activity as compared to other AML subtypes.
A collection of 2480 mechanistically annotated dugs (MIPE v5.0) was used to screen four 3q26.2 rearranged AML cell lines and three non-3q26.2 rearranged AML cell lines. This library purposely exploits redundancy by including multiple inhibitors of key onco-targets, while simultaneously encompassing mechanistic diversity, targeting more than 800 distinct mechanisms of action. Briefly, cells were seeded in 5 uL of growth media using a Multidrop Combi dispenser into 1536 well white polystyrene tissue culture treated plates (Corning) at a density of 500cells/well. For each cell-line, for each of the 2480 drugs in MIPE v5.0 library, an 11-point dose curve was generated via a 1536 pin-tool. Plates were incubated for 48 hr at standard incubator conditions, covered by a stainless steel gasketed lid to prevent evaporation. Cell viability was determined by luminescence based, Cell Titer Glo assay (Promega). In detail, 3 uL of Cell Titer Glo were added to each well and plates were incubated at room temperature for 15 min with a stainless-steel lid in place. Luminescence readings were taken using a Viewlux (PerkinElmer) with a 2 s exposure time per plate. Compound dose-response curves were normalized to DMSO and empty well controls on each plate. Quantitative drug activity data from dose-response curves was determined utilizing area Under the Curve (AUC) and Z-transformed AUC (Z-AUC, a mean-centering transformation applied to each individual cell-line screened).
In general terms: ATP-based viability assays read luminescence as a measure of living cells.
`Cc1cccc(-c2nn3c(c2-c2ccnc4ccc(C(N)=O)cc24)CCC3)n1`: the “viability (% of control)” value is 125% (inactive).
For the molecule `CCn1c(C(=O)N(C2CC2)C2CC2)cc2c3c(ncn3C)c(Nc3cc(C)n(C)n3)nc21`, the Potency is 16600 nM (active).
As for `c1ccc(-c2oc3ncnc(NC[C@@H]4CCCO4)c3c2-c2ccccc2)cc1`, the “viability (% of control)” value is 57.4% (inactive).
The same measure, in the same setting: as for `COc1ccc([C@@H]2Sc3ccccc3N(CCN(C)C)C(=O)[C@@H]2OC(C)=O)cc1`, the figure is 95.4% (inactive).
Take `Cc1cc(Nc2nc(N[C@@H](C)c3ncc(F)cn3)ncc2Cl)n[nH]1`: the Potency is 2630 nM (active).
The same measure, in the same setting: as for `O=C1CCc2ccc(OCCCCN3CCN(c4cccc(Cl)c4Cl)CC3)cc2N1`, the figure is 20900 nM (active).
With `COC1CCC(C(=O)c2ccc3nc4c(cc3c2)CCCO4)CC1` (stereo not given), the “viability (% of control)” value is 98.7% (inactive).
Consider `CC(C)(C)c1cc(C(=O)O)c(NC(=O)Nc2ccc3[nH]ncc3c2)s1`, for which the “viability (% of control)” value is 112% (inactive).
For the molecule `Cn1cc(-c2ccncc2)c(-c2ccc(OCc3ccc4ccccc4n3)cc2)n1`, the Potency is 23500 nM (active).
Regarding `C=CC(=O)Nc1cc2c(Nc3ccc(F)c(Cl)c3)ncnc2cc1OCCCN1CCOCC1`, the Potency was 2630 nM (active).
As for `COc1ccc(Cl)c(Nc2ncnc3cc(OCC4CCN(C)CC4)c(OC)cc23)c1`, the Potency is 742 nM (active).
Still for that read-out and setting: as for `COC(=O)Nc1cc(Nc2cc(NC3CC3)c3ncc(C#N)n3n2)c(Cl)c(N2CCN(C)CC2)c1`, the figure is 1320 nM (active).
On to `COC(c1ccccc1)(c1ccccc1)[C@H](Oc1nc(C)cc(C)n1)C(=O)O`, for which the “viability (% of control)” value was 94% (inactive).
In the case of `COc1cc2c(cc1OC)CN(CCc1ccc(NC(=O)c3cc(OC)c(OC)cc3NC(=O)c3cnc4ccccc4c3)cc1)CC2`, the “viability (% of control)” value is 102% (inactive).
Regarding `OCCN1C[C@H](O)[C@@H](O)[C@H](O)[C@H]1CO`, the “viability (% of control)” value is 97.6% (inactive).
`COc1cc(Nc2nc3ccccc3nc2NS(=O)(=O)c2ccc(NC(=O)c3ccc(C)c(OC)c3)cc2)cc(OC)c1`: the “viability (% of control)” value was 96.1% (inactive).
On to `C[C@@H](c1ncncc1F)[C@](O)(Cn1cncn1)c1ccc(F)cc1F`, for which the “viability (% of control)” value was 107% (inactive).
For the molecule `CC(C)c1noc(N2CCC(COc3ccc(-c4ccc(S(C)(=O)=O)cc4)nc3)CC2)n1`, the “viability (% of control)” value was 92.9% (inactive).
On to `O=C(/C=C/C#Cc1cccc(NS(=O)(=O)c2ccccc2)c1)NO`, for which the Potency is 723 nM (active).
As to `O=C(Nc1nc2cccc(-c3ccc(CN4CCS(=O)(=O)CC4)cc3)n2n1)C1CC1`, the Potency is 14800 nM (active).
`C[C@@H]1COCCN1c1cc(=O)n2c(n1)N(Cc1cncc(Cl)c1)[C@H](C(F)(F)F)CC2`: the “viability (% of control)” value was 94.4% (inactive).
Consider `c1cc(-c2cnn3cc(-c4ccc(OCCN5CCCCC5)cc4)cnc23)ccn1`, for which the Potency is 1660 nM (active).
In the case of `N#Cc1ccc(Oc2ccc3c(c2)COB3O)cc1`, the “viability (% of control)” value is 90% (inactive).
`COc1ccc2c(Oc3ccc(NC(=O)c4c(C)n(CC(C)(C)O)n(-c5ccccc5)c4=O)cc3F)ccnc2c1`: the Potency was 4680 nM (active).
With `CC(=O)OCC(CCn1cnc2cnc(N)nc21)COC(C)=O`, the “viability (% of control)” value is 101% (inactive).
The same measure, in the same setting: as for `CC(C)[C@H](O)C(=O)N[C@@H](C)C(=O)N[C@@H]1C(=O)N(C)CCc2ccccc21`, the figure is 105% (inactive); as for `Cc1nc(-c2ccc(OCC(C)C)c(C#N)c2)sc1C(=O)O`, 85.7% (inactive).
Consider `C[C@]12CC[C@H](O)CC1=CCC1C2CC[C@]2(C)C(n3cnc4ccccc43)=CCC12` (stereo not given in full), for which the “viability (% of control)” value was 97.4% (inactive).
Turning to `COc1cc(C(=O)NC2CCN(C)CC2)c(F)cc1Nc1ncc2c(n1)N(C1CCCC1)CC(F)(F)C(=O)N2C`, the Potency was 105 nM (active).
`CN(C)CC/C=C1/c2ccccc2COc2ccc(CC(=O)O)cc21`: the “viability (% of control)” value is 110% (inactive).
On to `C=CC(=O)Nc1cccc(Sc2nc(Nc3ccc(N4CCN(C)CC4)cc3)ncc2Cl)c1`, for which the Potency was 6610 nM (active).
In the case of `O=C(c1ccc(NS(=O)(=O)c2cccc3cccnc23)cc1)N1CCN(CC2CC2)CC1`, the “viability (% of control)” value is 106% (inactive).
For the molecule `CN(C)C1CCN(C(=O)c2ccc(NC(=O)Nc3ccc(-c4nc(N5CCOCC5)nc(N5CCOCC5)n4)cc3)cc2)CC1`, the Potency was 118 nM (active).
Still for that read-out and setting: the value for `COc1cc2c(cc1OC)[C@@H]1C(=O)c3ccc4c(c3O[C@@H]1CO2)C=CC(C)(C)O4` was 23500 nM (active).
For the molecule `CCC(C)N(C)C(=O)c1cc2ccccc2c(-c2ccccc2Cl)n1` (stereo not given), the “viability (% of control)” value was 85.2% (inactive).
Regarding `Cn1ccc2cc3c(cc21)CCN3C(=O)Nc1cccnc1`, the “viability (% of control)” value is 104% (inactive).
As for `Nc1nccc(Oc2ccc(NC(=O)c3c[nH]cc(-c4ccc(F)cc4)c3=O)cc2F)c1Cl`, the Potency is 18600 nM (active).
As for `Nc1nc(Nc2ccc(S(N)(=O)=O)cc2)nn1C(=O)c1c(F)cccc1F`, the Potency is 2950 nM (active).
In the case of `O=C(c1c(F)ccc(NS(=O)(=O)N2CC[C@@H](F)C2)c1F)c1c[nH]c2ncc(-c3cnc(C4CC4)nc3)cc12`, the Potency is 5900 nM (active).
`O=C1NC(=O)C(c2cnc3ccccn23)=C1c1cn2c3c(cc(F)cc13)CN(C(=O)N1CCCCC1)CC2`: the Potency was 66.1 nM (active).
